One assay addresses T1, SPIC (Homo sapiens, UniProt Q8N5J4 1-248).
T1 sequence: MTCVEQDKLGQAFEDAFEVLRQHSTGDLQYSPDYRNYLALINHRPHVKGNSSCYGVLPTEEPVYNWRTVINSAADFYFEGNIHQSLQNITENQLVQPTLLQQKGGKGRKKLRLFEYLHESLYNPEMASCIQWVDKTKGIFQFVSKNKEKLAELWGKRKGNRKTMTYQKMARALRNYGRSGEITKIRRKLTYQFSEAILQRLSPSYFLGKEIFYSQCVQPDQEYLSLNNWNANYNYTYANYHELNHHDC
Kind of assay: DAPPL (digital affinity profiling via proximity ligation, sequencing); 10 mM Tris-HCl pH 7.5, 50 mM NaCl, 1 mM DTT, 4% glycerol, room temperature, 30 min; GST-TFs on glutathione beads, 16-mer random dsDNA library, 0.1% formaldehyde crosslink after washing; high values mean tight binding. The following applies: protein: recombinant; tags: N-terminal GST; dsDNA, one strand shown. In outline:
(§1)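 In yeast, human transcription factors were expressed with a GST fusion, then pulled down on glutathione beads and given DNA barcodes. Pooled with a tag-only sample, they were exposed to 200 nmole of a 16-mer random double-stranded DNA library (Tris/NaCl/DTT/glycerol buffer, room temperature, 30 min), washed, crosslinked with 0.1% formaldehyde, proximity-ligated using BsaI/T4 ligase for 1 h at 37 °C, PCR-amplified and read on an Illumina NextSeq500. Each hexamer's frequency of reads for a factor, divided by the matching frequency for the tag-only sample, gives the binding signal.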
Chain of ETV1 (P50549 whole entry): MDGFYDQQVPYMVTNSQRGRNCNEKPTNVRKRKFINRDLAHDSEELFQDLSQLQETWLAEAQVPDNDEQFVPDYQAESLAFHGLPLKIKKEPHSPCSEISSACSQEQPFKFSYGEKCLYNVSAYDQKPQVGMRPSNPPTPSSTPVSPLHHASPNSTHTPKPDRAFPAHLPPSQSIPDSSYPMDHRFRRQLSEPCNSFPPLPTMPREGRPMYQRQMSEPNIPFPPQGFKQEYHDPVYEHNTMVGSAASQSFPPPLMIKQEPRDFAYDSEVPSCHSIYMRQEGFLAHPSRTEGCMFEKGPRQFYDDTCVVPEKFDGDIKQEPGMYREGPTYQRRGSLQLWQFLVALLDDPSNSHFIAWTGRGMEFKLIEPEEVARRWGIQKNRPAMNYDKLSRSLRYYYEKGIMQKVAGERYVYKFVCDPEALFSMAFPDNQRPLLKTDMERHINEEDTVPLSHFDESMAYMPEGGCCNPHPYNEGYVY
Chain of CRX (O43186 whole entry): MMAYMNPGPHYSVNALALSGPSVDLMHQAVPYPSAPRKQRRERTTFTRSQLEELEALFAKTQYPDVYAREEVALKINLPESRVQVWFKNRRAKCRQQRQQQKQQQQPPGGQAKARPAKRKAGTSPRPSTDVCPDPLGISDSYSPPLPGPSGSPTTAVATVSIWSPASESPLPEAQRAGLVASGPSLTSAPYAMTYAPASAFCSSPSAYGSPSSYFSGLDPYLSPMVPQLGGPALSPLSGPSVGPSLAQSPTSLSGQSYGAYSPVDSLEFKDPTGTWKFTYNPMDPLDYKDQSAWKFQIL
As to GCAGAT, the binding signal was 1 fold enrichment (6-mer frequency, TF over GST control).

A further assay has as its target T2, ELK4 (Homo sapiens, UniProt P28324-2 1-405).
T2 sequence: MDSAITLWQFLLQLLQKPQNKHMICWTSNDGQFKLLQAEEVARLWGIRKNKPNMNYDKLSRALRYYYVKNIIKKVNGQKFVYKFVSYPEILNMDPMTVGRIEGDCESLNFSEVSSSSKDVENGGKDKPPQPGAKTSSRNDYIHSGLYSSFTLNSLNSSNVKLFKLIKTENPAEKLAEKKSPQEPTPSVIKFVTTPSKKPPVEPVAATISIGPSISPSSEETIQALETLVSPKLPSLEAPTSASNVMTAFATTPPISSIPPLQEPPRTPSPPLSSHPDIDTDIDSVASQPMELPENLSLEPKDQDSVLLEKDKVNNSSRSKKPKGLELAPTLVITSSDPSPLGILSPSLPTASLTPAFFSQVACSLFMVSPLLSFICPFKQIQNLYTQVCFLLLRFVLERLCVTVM
The assay is described as above. The following applies: protein: recombinant; tags: N-terminal GST; dsDNA, one strand shown. The procedure, abridged:
as §1
Consider AGTTTG, for which the binding signal is 1.03 fold enrichment (6-mer frequency, TF over GST control).

CGCTGT: the binding signal is 1.04 fold enrichment (6-mer frequency, TF over GST control).

Take AGGTCC: the binding signal was 1.02 fold enrichment (6-mer frequency, TF over GST control).

As for GTGATG, the binding signal was 1.18 fold enrichment (6-mer frequency, TF over GST control).

In the case of CACTGA, the binding signal was 1.01 fold enrichment (6-mer frequency, TF over GST control).

On to TGGCGC, for which the binding signal is 1.06 fold enrichment (6-mer frequency, TF over GST control).

In the case of CGACAG, the binding signal is 1.03 fold enrichment (6-mer frequency, TF over GST control).

CGCGCA: the binding signal was 1.13 fold enrichment (6-mer frequency, TF over GST control).

Regarding CCACGT, the binding signal is 1.01 fold enrichment (6-mer frequency, TF over GST control).

Consider CGTCAT, for which the binding signal is 1.09 fold enrichment (6-mer frequency, TF over GST control).

Take ATAGTC: the binding signal is 1.04 fold enrichment (6-mer frequency, TF over GST control).

Regarding GCAGAT, the binding signal was 1.04 fold enrichment (6-mer frequency, TF over GST control).

The next assay deals with T3, ETV2 (Homo sapiens, UniProt O00321 1-342).
T3 sequence: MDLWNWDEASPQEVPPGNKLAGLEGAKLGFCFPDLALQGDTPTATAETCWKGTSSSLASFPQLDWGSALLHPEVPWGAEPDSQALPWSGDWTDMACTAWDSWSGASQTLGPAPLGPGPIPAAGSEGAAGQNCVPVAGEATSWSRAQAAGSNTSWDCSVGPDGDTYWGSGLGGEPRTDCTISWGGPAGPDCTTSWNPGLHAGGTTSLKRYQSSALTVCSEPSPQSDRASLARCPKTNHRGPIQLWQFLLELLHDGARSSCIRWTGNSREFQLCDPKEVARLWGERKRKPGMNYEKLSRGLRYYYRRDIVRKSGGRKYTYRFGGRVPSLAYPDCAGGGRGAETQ
The description is as above. The following applies: protein: recombinant; tags: N-terminal GST; dsDNA, one strand shown. In outline:
as §1
With GTGCCG, the binding signal is 1.01 fold enrichment (6-mer frequency, TF over GST control).

In the case of CGCTGT, the binding signal was 1.01 fold enrichment (6-mer frequency, TF over GST control).

On to AGGTCC, for which the binding signal is 1.08 fold enrichment (6-mer frequency, TF over GST control).

For GGCGTT, the binding signal was 1.13 fold enrichment (6-mer frequency, TF over GST control).

As for AGATGG, the binding signal was 1.02 fold enrichment (6-mer frequency, TF over GST control).

For CGACAG, the binding signal is 1.07 fold enrichment (6-mer frequency, TF over GST control).

On to CGCGCA, for which the binding signal was 1.02 fold enrichment (6-mer frequency, TF over GST control).

Take CGCAAT: the binding signal is 1.04 fold enrichment (6-mer frequency, TF over GST control).

As for ACGAGC, the binding signal is 1.04 fold enrichment (6-mer frequency, TF over GST control).

For TGCAGG, the binding signal is 1.03 fold enrichment (6-mer frequency, TF over GST control).

For GTTCGT, the binding signal is 1.05 fold enrichment (6-mer frequency, TF over GST control).

Turning to GCAGAT, the binding signal is 1.17 fold enrichment (6-mer frequency, TF over GST control).

A further assay concerns the target T4, ELF3 (Homo sapiens, UniProt P78545 1-371).
T4 sequence: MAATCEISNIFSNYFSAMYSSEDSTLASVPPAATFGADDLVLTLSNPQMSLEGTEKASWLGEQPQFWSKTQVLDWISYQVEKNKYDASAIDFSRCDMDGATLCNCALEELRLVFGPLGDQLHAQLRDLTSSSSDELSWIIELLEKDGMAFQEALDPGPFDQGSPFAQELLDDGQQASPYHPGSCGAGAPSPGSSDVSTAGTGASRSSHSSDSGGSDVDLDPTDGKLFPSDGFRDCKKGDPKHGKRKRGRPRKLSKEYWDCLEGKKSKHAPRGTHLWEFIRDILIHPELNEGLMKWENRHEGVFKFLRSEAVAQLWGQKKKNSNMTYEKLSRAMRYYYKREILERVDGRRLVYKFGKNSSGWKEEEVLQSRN
Described as above. The following applies: protein: recombinant; tags: N-terminal GST; dsDNA, one strand shown. The procedure, abridged:
as §1
Regarding AGGTCC, the binding signal was 1.07 fold enrichment (6-mer frequency, TF over GST control).

Turning to GGCGTT, the binding signal is 1.1 fold enrichment (6-mer frequency, TF over GST control).

For AGGGAA, the binding signal is 1.01 fold enrichment (6-mer frequency, TF over GST control).

Turning to GATCAC, the binding signal is 1.04 fold enrichment (6-mer frequency, TF over GST control).

GGTTAC: the binding signal was 1.07 fold enrichment (6-mer frequency, TF over GST control).

Turning to CAGCAC, the binding signal is 1.02 fold enrichment (6-mer frequency, TF over GST control).

As for AGGTGT, the binding signal was 1.05 fold enrichment (6-mer frequency, TF over GST control).

Regarding ACGAGC, the binding signal is 1.01 fold enrichment (6-mer frequency, TF over GST control).

Consider ATGAGG, for which the binding signal is 1.17 fold enrichment (6-mer frequency, TF over GST control).

With AGATAC, the binding signal was 1.01 fold enrichment (6-mer frequency, TF over GST control).

For the sequence GTGGTT, the binding signal was 1.1 fold enrichment (6-mer frequency, TF over GST control).

Turning to ATAGTC, the binding signal was 1.07 fold enrichment (6-mer frequency, TF over GST control).

Turning to AGTAGC, the binding signal was 1.03 fold enrichment (6-mer frequency, TF over GST control).

The target in the next assay is CRX (Homo sapiens, UniProt O43186 1-299). Described as above. The settings on record: protein: recombinant; tags: N-terminal GST; dsDNA, one strand shown. In outline:
as §1
For TAAGGC, the binding signal is 1.52 fold enrichment (6-mer frequency, TF over GST control).

For GATCAC, the binding signal is 1.09 fold enrichment (6-mer frequency, TF over GST control).

Consider GCAGAT, for which the binding signal was 1.21 fold enrichment (6-mer frequency, TF over GST control).

A further assay addresses ETV1 (Homo sapiens, UniProt P50549 1-477). The description is as above. The following applies: protein: recombinant; tags: N-terminal GST; dsDNA, one strand shown. In outline:
as §1
In the case of AGGTCC, the binding signal is 1.05 fold enrichment (6-mer frequency, TF over GST control).

As for GTGATG, the binding signal was 1.03 fold enrichment (6-mer frequency, TF over GST control).

For the sequence CACTGA, the binding signal was 1.09 fold enrichment (6-mer frequency, TF over GST control).

Consider CACGGC, for which the binding signal was 1 fold enrichment (6-mer frequency, TF over GST control).

As for CCACGT, the binding signal was 1.01 fold enrichment (6-mer frequency, TF over GST control).

As for CGTCAT, the binding signal was 1.09 fold enrichment (6-mer frequency, TF over GST control).

On to ATGAGG, for which the binding signal is 1.01 fold enrichment (6-mer frequency, TF over GST control).

For the sequence AGTAGC, the binding signal was 1.05 fold enrichment (6-mer frequency, TF over GST control).

These data come from article PMC7862700, “An all-to-all approach to the identification of sequence-specific readers for epigenetic DNA modifications on cytosine”.
